Bioassay records: PubChem BioAssay, National Center for Advancing Translational Sciences (NCATS)
HP1b chromo inh – blocks HP1-beta chromodomain binding to methylated histone tails; AlphaScreen HP1-beta / biotin-H3K9me3 peptide binding; Potency, µM (highest dose often 114 µM), for inactives: at the highest dose activity change, negative = inhibition, most hits filed as inhibitors; 390,000 tested, 0.56% active; AID 540317; further: nearly all actives have a fitted effect of over 70% in size
Target sequence (P83916 whole entry, looked up): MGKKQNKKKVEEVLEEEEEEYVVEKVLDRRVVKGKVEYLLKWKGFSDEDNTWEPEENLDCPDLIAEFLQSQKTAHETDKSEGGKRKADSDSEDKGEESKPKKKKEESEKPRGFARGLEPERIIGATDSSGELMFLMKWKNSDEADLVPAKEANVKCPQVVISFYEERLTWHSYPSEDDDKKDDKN
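HP1-beta protein (50 nM final) preincubated 30 min at room temperature with biotinylated H3(1-18)K9me3 peptide (50 nM) in PBS pH 7.4, 0.01% Tween-20, then compound added for 30 min. AlphaScreen streptavidin donor/nickel chelate acceptor beads (10 ug/mL final), 30 min dark, luminescence read.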
G9a block – G9a (human) methyltransferase inhibition. Q96KQ7. G9a H3K9 monomethylation, AlphaScreen, 2 h. Potency, µM (series often up to 102 µM), for the others: at the highest dose activity, negative = inhibition, most hits filed as inhibitors. 350,000 tested, 8.8% active. AID 504332; further: on the % scale 0 is the no-effect control and ±100 the full control effect; nearly all actives have a fitted effect of over 75% in size
Target sequence (Q96KQ7 913-1193 limits assumed): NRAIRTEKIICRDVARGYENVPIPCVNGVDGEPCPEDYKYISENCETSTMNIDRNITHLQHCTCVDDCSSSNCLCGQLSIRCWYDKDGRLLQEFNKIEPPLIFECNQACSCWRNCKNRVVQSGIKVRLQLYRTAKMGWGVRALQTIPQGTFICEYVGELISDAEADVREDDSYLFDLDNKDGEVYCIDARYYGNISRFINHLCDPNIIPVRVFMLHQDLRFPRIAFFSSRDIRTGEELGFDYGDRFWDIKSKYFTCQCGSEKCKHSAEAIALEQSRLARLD
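G9a (20 nM) was preincubated 15 min with compound, then reacted 2 h at room temperature with 500 nM biotin-H3K9 peptide and 20 µM SAM. Monomethyl-H3K9 detected by AlphaScreen using anti-H3K9me1 antibody.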
L3MBTL1 inh – L3MBTL1 (human) inhibition; Q9Y468; 230,000 tested, 0.66% active; Potency, µM (titrated, usually from 57.1 µM), for the others: top-dose activity, negative = inhibition, usual class: inhibitors; AlphaScreen L3MBTL1–H3K9me1 peptide binding; AID 485360; further: on the % scale 0 is the no-effect control and ±100 the full control effect; nearly all actives have a fitted effect of over 60% in size
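First, the protein-peptide complex forms for 30 min at room temperature (L3MBTL1 50 nM, biotinylated H3K9me1 peptide 75 nM). Next, compounds are pin-transferred and incubated 30 min. Finally, AlphaScreen beads are added and read after 30 min.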
JMJD2A Tudor – blocks the human JMJD2A Tudor domain; O75164; AlphaScreen JMJD2A-Tudor / H3K4me3 peptide binding; Potency, µM (top dose mostly 114 µM), without a hit: at the highest dose activity change, negative = inhibition, usual class: inhibitors; 390,000 tested, 4.4% active; further: on the % scale 0 is the no-effect control and ±100 the full control effect; nearly all actives have a fitted effect of over 50% in size
BAZ2B block – inhibitors of human BAZ2B bromodomain; Q9UIF8; AlphaScreen BAZ2B-H3K14Ac peptide displacement; Potency, µM (top dose mostly 114 µM), for inactives: at the top dose activity change, negative = inhibition, usual class: inhibitors; 360,000 tested, 4.4% active; further: on the % scale 0 is the no-effect control and ±100 the full control effect; nearly all actives have a fitted effect of over 60% in size
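AlphaScreen displacement: compounds (up to 110uM) incubated 30 min at room temperature with a preformed 50 nM BAZ2B/50 nM biotinylated H3K14Ac peptide complex in PBS pH 7.4 with Tween-20. Donor and acceptor beads at 10 ug/mL final added, 20 min light-protected before reading.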
The depositor's hits bear a star; ? = inconclusive; · = no result shown; [ ] = another dose, or the depositor's remark. Rows were chosen to be rich in hits. Some 11% of all compounds tested hit in one or more screens of this group. The call rests on the fitted dose curve; in most records, active means well fitted inhibition curve with a large enough effect; inconclusive means small, poorly fitted or top-dose-only effect; inactive means no such curve, though single readings can be large or run the other way. Potency means the concentration at half of the fitted maximal effect.

SMILES	HP1b chromo inh	G9a block	L3MBTL1 inh	JMJD2A Tudor	BAZ2B block
COc1ccc(S(=O)(=O)N2CN(Cc3ccco3)c3nc4ccccc4nc32)cc1	1%	?	·	?	?
CC(=O)O[C@H]1[C@H](O)[C@H](Oc2c(O)c(C)c3c4c2[C@@H](C)CC[C@@H]4[C@@H](C)C[C@H]3C=C(C)C)O[C@@H](C)[C@H]1O	-21%	·	-9%	32µM*	·
Cc1ccc(NC(=O)CCCN2C(=O)/C(=C/C=C/c3ccccc3)SC2=S)cc1	-24%	-2%[59 µM]	-5%	-12%[57.1 µM]	-11%
CC(=O)Nc1ccc(NC(=O)COC(=O)c2ccccc2SCC(=O)N2CCCC2)cc1	25%	18µM*	-2%	-23%	4%
Cc1cc(NC(=O)CN2CCC(C)CC2)no1	?	3.5µM*	-8%	5µM*	·
CCOC(=O)c1nnn(-c2nc(N3CCCC3)nc(N3CCCC3)n2)c1-c1ccccc1	-6%	1%[59 µM]	3%	79µM*	-3%
Cc1cccc(N(CC(=O)NC2CCCC2)C(=O)CS(=O)CC(=O)Nc2ccc3c(c2)OCO3)c1C (stereo not given)	33%	7.9µM*	-4%	-12%[57.1 µM]	-11%
CCCCN(CC)CCCNC(=O)c1cc2c(=O)[nH]c3ccccc3c2n1C	11%	1%[59 µM]	·	-25%	·
CC(CNC(=O)C1CCN(C(=O)N2CCOc3ccc(Cl)cc32)CC1)c1ccccc1 (stereo not given)	9%	?	·	?	?
COc1ccc(C2=NS(=O)(=O)N(C)C(C(=O)Nc3ccc(OC)c(OC)c3)=C2)cc1	-22%	35µM*	-12%	?	?
Cc1cc(C)n(Cc2cc(C(=O)O)c3ccccc3n2)n1	33%	?	·	-1%	-2%
CC1(C)CC(=O)C(C=NCCN2CCN(C(=O)CC3CCCC3)CC2)=C(O)C1	44%	-4%[59 µM]	8%	-9%	7%
Cc1ccc(OCC(=O)Nc2ccc(N3CCCC3)cc2)cc1C	?	11µM*	-24%	32µM*	28µM*
CCOC(=O)c1c(C)[nH]c(C)c1S(=O)(=O)N1CCN(c2ccc(F)cc2)CC1	41%	·	·	4%	71µM*
COc1cccc(NC(=O)C(C)(C)C)c1	17%	3.2µM*	3%	-16%	-8%
S=c1[nH]nc(-c2ccco2)n1/N=C/c1ccccn1	·	-120%	-2%[11.4 µM]	·	50µM*
CCN(CC)c1nn2c(=O)c(C(=O)NCc3ccc(OC)cc3OC)cnc2s1	18%	-1%[59 µM]	·	-12%	-13%
CC(=O)c1c(C)nc2ccccc2c1N	32%	20%[59 µM]	·	-10%	12%
COC(=O)C(N)CCCCN (stereo not given)	14%	·	·	-23%	·
CCN1/C(=C/C=C/C=C/C=C/c2sc3ccccc3[n+]2CC)Sc2ccccc21	?	22µM*	·	20µM*	40µM*
S=C(NCCc1ccccc1)N1CCN(Cc2ccccc2)CC1	?	?	-9%	4.5µM*	56µM*
COc1ccc(-n2ccnc2SCC(=O)Nc2nnc(C)s2)cc1	17%[57 µM]	0%[59 µM]	·	-21%	-1%
CCc1ccccc1NC(=O)c1ccc2[nH]c(C)c(C)c2c1	29%	2%[59 µM]	·	-25%	21%
Cc1ccc(N2C(=O)C(CC(=O)Nc3ccc(F)cc3)N(CCC3=CCCCC3)C2=O)cc1 (stereo not given)	31%	13%[59 µM]	·	-13%	-6%
COc1ccc(NC(=O)/C(Cl)=C(/Cl)S(=O)(=O)Cc2ccc(C)cc2)cn1	33%	45µM*	·	-10%	-7%
O=C(Cc1ccccc1)Nc1sc2c(c1C(=O)Nc1cccc(Cl)c1)CCCC2	·	·	·	-10%	·
COC(=O)C1=C(C)N(Cc2ccc(OC)cc2)C(=O)C1	22%	8%[59 µM]	1%	-11%	34%
CSC1=NSC2=NC(=O)/C(=C\c3coc4ccccc4c3=O)C(=N)N12	41%	?	15%	3%	?
CCCc1cnc2c(c1SCC(=O)NCc1ccc(C)cc1)c(=O)n(C)c(=O)n2C	1%	10µM*	·	-14%	-23%
CC(C)c1ccc(S(=O)(=O)NCc2nc3cccnc3n2Cc2ccc(F)cc2)cc1	23%[57 µM]	7%[59 µM]	·	7%	-1%
